“And” between values parts separate entries of the source, which are not always exact repeats. Equal entries are not always repeated. Records with an inconclusive call do not appear. The source made the active and inactive calls. Unless noted, calls follow the shape of the dose curve; as a rule, active = well fitted curve in the direction sought with a large enough effect; inconclusive = small, poorly fitted or top-dose-only effect, or another doubt; inactive = no such curve, though single readings can be large; an effect the other way counts as inactive or inconclusive.

Assay [1] is described as follows: P-glycoprotein substrates identified in KB-3-1 adenocarcinoma cell line, qHTS therapeutic library screen (AID 1346986). Also: nearly all actives have a fitted effect of over 60% in size. A digest of the protocol: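 Compounds were tested in dose-response against KB-3-1 and KB-8-5-11 cells at 37 degree C for 72 h, and viability was measured by luminescence. AC50 values came from curve fitting with class-based activity calls.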
(In general: qHTS replaces the single test concentration by a dilution series.)

Assay [2] in a line: P-glycoprotein substrates identified in KB-8-5-11 adenocarcinoma cell line, qHTS therapeutic library screen (AID 1346987). Also: nearly all actives have a fitted effect of over 65% in size. Also: potency is read from the fitted curve at half-maximal effect. As to activity change, negative = cytotoxicity: % is scaled to controls: 0 for no effect and ±100 for the full control effect. In short, it runs like this:
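KB-8-5-11: colchicine-selected sub-line of KB-3-1 over-expressing P-gp; assay medium lacked colchicine. 72 h drug exposure at 37 degree C, CellTiter-Glo.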

The test system of assay [3] is Zika virus NS2B-NS3 protease (unlinked complex). Briefly: Primary screen GU Rhodamine qHTS for Zika virus inhibitors: Unlinked NS2B-NS3 protease assay (AID 1347159). Also: % is scaled to controls: 0 for no effect and ±100 for the full control effect; nearly all actives have a fitted effect of over 60% in size. In short, it runs like this: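 Compounds, tested up to 114 microM, were incubated for 15 minutes with 25 nM unlinked NS2B-NS3 protease at pH 8.0. Cleavage of 1.5 microM Rhodamine110 substrate was then followed by fluorescence for 15 minutes.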

Assay [4] can be described thus: Primary qHTS for inhibitors of nuclear receptor binding SET domain protein 2 (NSD2) in an RCH-ACV wild type WT cells (2C) (AID 1645877). Also: nearly all actives have a fitted effect of over 70% in size. Also: potency is read from the fitted curve at half-maximal effect. As to activity change, negative = cell killing: % is scaled to controls: 0 for no effect and ±100 for the full control effect.
Assay [5] in a line: Primary redox qHTS assay for identification of artifact compounds. (AID 1845223).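 Also: 0% = DMSO and 100% = reference compound.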 A digest of the protocol: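 Amplex Red (25 uM) and HRP (250 mU/mL) in HBSS, with compounds for 15 min, then 250 uM DTT for 30 min, room temperature, dark. Fluorescence 525/598 nm read; normalized to DMSO and 10 uM DA3003; Hill fit.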
The subject of a further assay is KB-3-1. Briefly: Cytotoxic Profiling of Annotated Libraries Using Quantitative High-Throughput Screening (AID 1296008). Also: nearly all actives have a fitted effect of over 60% in size. Also: potency is read from the fitted curve at half-maximal effect. As to conditions: Five cell lines viability, CellTiter-Glo ATP luminescence, 48-72 h; max response: stronger effect = lower value. In short, it runs like this: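 Cells exposed to compounds for 48 or 72 hr at 37 degrees Celsius. Viability read as ATP-coupled luminescence with CellTiter-Glo after 10 min at room temperature.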
(In general: In ATP-based viability assays light output follows the ATP content of the culture.)

In a further assay the test system is HeLa. Kind of assay: Primary qHTS to identify gynecologic anti-cancer compounds using libraries of approved drugs and bioactive compounds (AID 1345084). Also: nearly all actives have a fitted effect of over 55% in size. Also: potency is read from the fitted curve at half-maximal effect. As to activity change, negative = cytotoxicity: % is scaled to controls: 0 for no effect and ±100 for the full control effect. As to conditions: Gynecologic cancer cell panel viability, ATPlite luminescence, 48 h; series mostly up to 57.5 µM. In short, it runs like this: (§1)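 Luminescence from the ATPlite ATP-monitoring reagent indicates viable cell number; lower signal means cytotoxicity. Cells received compound 16 h after seeding and were exposed for 48 h across five concentrations.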

Another assay concerns JEG-3. Described as above. The note with it: Gynecologic cancer cell panel viability, ATPlite luminescence, 48 h; series mostly up to 57.5 µM. In short, it runs like this:
as §1

For a further assay, the system named is SKOV3. The description is as above. The note with it: Gynecologic cancer cell panel viability, ATPlite luminescence, 48 h; series mostly up to 57.5 µM. In short, it runs like this: as §1
A further assay has as its system CAOV3. The description is as above. The note with it: Gynecologic cancer cell panel viability, ATPlite luminescence, 48 h; series mostly up to 57.5 µM. A digest of the protocol:
as §1

For assay [6], the target named is Cytochrome P450 2D6 (Homo sapiens) (UniProt P10635). Briefly: Cytochrome P450 family 2 subfamily D member 6 (CYP2D6) small molecule antagonists: luciferase biochemical (cell-free) qHTS assay (AID 1645840; active = well fitted curve in the direction sought with a large enough effect in the repeat runs; an effect the other way counts as inactive or inconclusive; also: nearly all actives have a fitted effect of over 55% in size; also: potency is read from the fitted curve at half-maximal effect; as to activity change, negative = inhibition: % is scaled to controls: 0 for no effect and ±100 for the full control effect). A digest of the protocol:
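P450-Glo luminescent screen: recombinant CYP2D6 enzyme–proluciferin substrate mix preincubated with compound 10 min at room temperature, then NADPH regeneration added for 1 h at room temperature. Detection reagent added for 20 min; luciferin light read as relative luminescence units.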

The target in assay [7] is Cytochrome P450 2C9 (Homo sapiens) (UniProt P11712). Kind of assay: Cytochrome P450 family 2 subfamily C member 9 (CYP2C9) small molecule antagonists: luciferase biochemical (cell-free) qHTS assay (AID 1645842; active = well fitted curve in the direction sought with a large enough effect in the repeat runs; an effect the other way counts as inactive or inconclusive; also: nearly all actives have a fitted effect of over 55% in size; also: potency is read from the fitted curve at half-maximal effect). A digest of the protocol:
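Luminescence, after 20 min with luciferin detection reagent, reflected CYP2C9 turnover during a 1 h NADPH-driven reaction at 37C. Enzyme-substrate mix contained 0.4% bovine serum albumin and was preincubated with compound 10 min at room temperature.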

Assay [8] deals with Guanidinoacetate N-methyltransferase (Homo sapiens) (UniProt Q14353). Kind of assay: Confirmatory Screen for Target Class Profiling of Small Molecule Inhibitors of Methyltransferases (AID 1745852). As to conditions: activity change, negative = inhibition: at 57.3 µM (top of the series) unless noted.
For assay [9], the target named is Nicotinamide N-methyltransferase (Homo sapiens) (UniProt P40261). The description is as above. As to conditions: MTase-Glo luminescence, SAH detection, recombinant enzyme; measured here: NNMT max response; stronger effect = lower value.
Assay [10] can be described thus: qHTS drug screen for cell cycle checkpoint inhibitors in PARPi-resistant BRCA-mutant ovarian cancer cell lines. (AID 1963452; calls by dose curve; also: potency is read from the fitted curve at half-maximal effect). As to conditions: PEO1/OlaR viability, CellTiter-Glo luminescence, 96 h; for Z-AUC: stronger effect = lower value. In short, it runs like this: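 PEO1, PEO4 and PEO1/OlaR ovarian cancer cells, 600 per well, exposed 96 h at 37C to a dilution series. Viability read by CellTiter-Glo luminescence, normalized to DMSO and empty wells; activity summarized as Z-AUC.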

Nicotinamide N-methyltransferase (Homo sapiens), sequence (P40261 whole entry, looked up): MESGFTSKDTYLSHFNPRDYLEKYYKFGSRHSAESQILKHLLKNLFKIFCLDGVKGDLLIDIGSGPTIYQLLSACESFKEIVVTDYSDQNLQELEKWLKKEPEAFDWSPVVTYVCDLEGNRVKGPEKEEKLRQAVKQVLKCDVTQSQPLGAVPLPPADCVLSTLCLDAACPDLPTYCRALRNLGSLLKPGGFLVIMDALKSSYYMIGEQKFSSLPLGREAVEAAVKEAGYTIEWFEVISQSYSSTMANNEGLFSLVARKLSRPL
Cytochrome P450 2D6 (Homo sapiens), sequence (P10635 whole entry, looked up): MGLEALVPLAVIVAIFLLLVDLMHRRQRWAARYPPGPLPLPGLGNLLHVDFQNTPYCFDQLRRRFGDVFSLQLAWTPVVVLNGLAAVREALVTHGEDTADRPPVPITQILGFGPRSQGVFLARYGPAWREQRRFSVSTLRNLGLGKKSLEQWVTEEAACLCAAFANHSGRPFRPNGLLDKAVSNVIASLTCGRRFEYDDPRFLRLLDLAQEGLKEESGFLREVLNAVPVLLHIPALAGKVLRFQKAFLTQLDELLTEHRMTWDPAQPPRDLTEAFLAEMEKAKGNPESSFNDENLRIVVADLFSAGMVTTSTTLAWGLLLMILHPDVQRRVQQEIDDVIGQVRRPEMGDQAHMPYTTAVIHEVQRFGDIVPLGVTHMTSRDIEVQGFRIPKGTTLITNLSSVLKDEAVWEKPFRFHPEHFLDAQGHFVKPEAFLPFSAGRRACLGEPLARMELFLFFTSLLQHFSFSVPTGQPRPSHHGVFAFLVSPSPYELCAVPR
Cytochrome P450 2C9 (Homo sapiens), sequence (P11712 whole entry, looked up): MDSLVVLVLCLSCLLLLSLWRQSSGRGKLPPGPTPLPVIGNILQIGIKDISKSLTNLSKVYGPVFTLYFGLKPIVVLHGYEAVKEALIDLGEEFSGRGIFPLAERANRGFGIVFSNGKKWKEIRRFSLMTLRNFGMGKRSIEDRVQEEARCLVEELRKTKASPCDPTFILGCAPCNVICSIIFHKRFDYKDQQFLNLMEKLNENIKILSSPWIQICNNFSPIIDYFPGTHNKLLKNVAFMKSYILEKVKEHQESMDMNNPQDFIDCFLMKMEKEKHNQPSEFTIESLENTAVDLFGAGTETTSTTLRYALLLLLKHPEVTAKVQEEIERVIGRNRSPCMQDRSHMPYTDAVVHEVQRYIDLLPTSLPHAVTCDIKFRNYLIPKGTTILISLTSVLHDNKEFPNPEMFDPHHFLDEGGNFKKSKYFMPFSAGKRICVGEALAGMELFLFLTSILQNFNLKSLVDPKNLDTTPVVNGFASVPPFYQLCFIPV

Take `C[C@H]1O[C@@H](n2cnc3c(N)ncnc32)C[C@@H]1O`: the Potency result (in assay [1]; in assay [2]; in assay [3]; in [4]; in [5]; in the assay with HeLa) was “inactive” in each case. For the same compound, the Potency entry with JEG-3 and with SKOV3 was “inactive” each time. The outcome in the assay with KB-3-1 is “inactive”.
With `COC1CC(O[C@H]2CC[C@]3(C)C4CC[C@]5(C)[C@@H](C6=CC(=O)OC6)[C@@H](OC(C)=O)C[C@]5(O)C4CC[C@@H]3C2)OC(C)C1O[C@@H]1O[C@H](CO)[C@@H](O)[C@H](O)[C@H]1O` (some centres undefined), the Potency in assay [2] was 544 nM (active); in assay [4], 483 nM (active); in the assay on KB-3-1, 862 nM (active); in the assay on CAOV3, 1120 nM (active); in the assay with SKOV3 it was 891 nM (active).
With `CC1CCCC(=O)CCC/C=C/c2cc(O)cc(O)c2C(=O)O1` (centres undefined), the Potency entry (in assay [1]; in [2]; in the assay on CAOV3; in the assay on HeLa; in the assay on JEG-3; in the assay on SKOV3) was “inactive” each time. The outcome in the assay with KB-3-1 is “inactive”.
With `CC(=O)OC[C@]12C[C@H](OC(=O)CC(C)C)C(C)=C[C@H]1O[C@@H]1[C@H](O)[C@@H](OC(C)=O)[C@@]2(C)[C@@]12CO2`, the Potency result in assay [3] and in assay [5] was “inactive” in each case. Besides, the Potency in the assay with KB-3-1 was 35.5 nM (active); in the assay on CAOV3 it was 89.1 nM (active); with HeLa, 158 nM (active); in the assay with JEG-3, 1000 nM (active).
`O=C(CC1NCCC[C@H]1O)Cn1cnc2cc(Br)c(Cl)cc2c1=O` (some centres undefined): the Potency result in [2], in assay [6] and in assay [7] was “inactive” in each case. Moreover, the max response in the assay on KB-3-1 is -10.5% (inactive).
For the compound `C[C@H]1O[C@@H](O[C@H]2CC[C@]3(CO)C4CC[C@]5(C)[C@@H](C6=CC(=O)OC6)CC[C@]5(O)[C@@H]4CC[C@H]3C2)[C@H](O)[C@H](O)[C@@H]1O[C@@H]1O[C@H](CO)[C@@H](O)[C@H](O)[C@H]1O` (some centres undefined), the Potency in assay [2] is 862 nM (active); in the assay with KB-3-1, 1930 nM (active); in the assay with HeLa it was 3160 nM (active); with SKOV3, 2820 nM (active). Further, the activity change, negative = inhibition in assay [8] was -0.722% [at 19.1 µM]. Also, the activity in assay [9] was -7.07%. The Potency entry in assay [5] was “inactive”.
Consider `CC[C@H]1C[C@@H]2CC[C@@H](O2)[C@@H](C)C(=O)O[C@H](CC)C[C@H]2CC[C@H](O2)[C@H](C)C(=O)O[C@@H](C)C[C@@H]2CC[C@@H](O2)[C@@H](C)C(=O)O[C@H](CC)C[C@H]2CC[C@H](O2)[C@H](C)C(=O)O1`, for which the Potency in assay [2] was 968 nM (active); in assay [4], 13.6 nM (active); in the assay with KB-3-1, 15.3 nM (active); in the assay on CAOV3, 398 nM (active); with HeLa it was 562 nM (active); in the assay with SKOV3 it was 251 nM (active). Moreover, the Potency result (in assay [3]; in [5]; in the assay with JEG-3) was “inactive” throughout.
For the compound `CN(C)c1cc2c(cc1Sc1nc3c(N)nccc3n1CCNCC(C)(C)C)OCO2`, the Potency is 517 nM (active) in assay [2]; 952 nM (active) in [6]; 3790 nM (active) in assay [7]; 365 nM (active) and 742 nM (active) in [4]; 1550 nM (active) in assay [10]; 731 nM (active) in the assay with KB-3-1. Besides, the Potency is 1120 nM (active) in the assay on CAOV3, 11200 nM (active) with JEG-3 and 5620 nM (active) in the assay with SKOV3. In addition, the Potency result in assay [3] is “inactive”. Moreover, the activity change, negative = inhibition in assay [8] was -4.13%. Further, in assay [9], the activity was -41.4%. For the same compound, the Z-AUC in assay [10] (measured here: PEO1 parental Z-AUC) was -1.43; in assay [10] (measured here: PEO4 Z-AUC), -1.
As for `CO[C@H]1C[C@H](O[C@H]2CC[C@@]3(C)C(=CCC4C3CC[C@]3(C)[C@@H](C5=CC(=O)OC5)CC[C@]43O)C2)O[C@@H](C)[C@@H]1O[C@@H]1O[C@H](CO[C@@H]2O[C@H](CO)[C@@H](O)[C@H](O)[C@H]2O)[C@@H](O)[C@H](O)[C@H]1O` (some centres undefined), the activity change, negative = cytotoxicity in [2] was 3.8% [at 9.29 µM] (inactive); in the assay with CAOV3 it was 17.9% [at 11.6 µM] (inactive); with HeLa, 1.26% [at 11.6 µM] (inactive); with JEG-3, 16.2% [at 11.6 µM] (inactive). In addition, the Potency result in assay [3] is “inactive”. In addition, in assay [4], the activity change, negative = cell killing was -4.53% [at 9.23 µM] (inactive). Also, the redox activity (% of DA3003) in [5] was 8.54% [at 11.5 µM] (inactive). Further, the max response in the assay with KB-3-1 was 4.69% (inactive).

(Values after PubChem BioAssay (NCATS).)
